MRP reversal: reversal of MRP1-mediated doxorubicin resistance, primary screen, H69AR cells, doxorubicin co-treatment. differential viability (reversal), % at 10 µM. hit rate 0.04% among 85,000. H69AR cells + 2 uM doxorubicin, CellTiter-Glo, 72 h;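 active means viability drop by adding the cancer drug above about 55%, with treated viability meeting a 40% cutoff, limit read from the data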;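 further: viability without doxorubicin minus viability with 2 µM doxorubicin for each compound; larger differential means the compound sensitizes cells more to doxorubicin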
MRP-1 activ: H69AR viability gain despite doxorubicin, primary screen, MRP-1 activator project, H69AR cells, CellTiter-Glo; viability rescue; viability increase, % at 10 µM; AID 799, 2007; hit rate 0.61% among 140,000;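 active means viability gain under doxorubicin at or above a set limit, the compound median plus 3 SD, cut at about 4.7% in these data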;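 further: MRP-1 overexpressing cells given doxorubicin 25 µM after compound pretreatment; 18-22 h compound pretreatment then 72 h with doxorubicin before readout; 0% = doxorubicin-only wells and 100% = vehicle-treated cells without doxorubicin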
hDAT+cocaine: changed hDAT dopamine uptake under cocaine IC80, either direction, primary screen, cocaine antagonist project, cell-based, LLC-PK1 hDAT, [14C]-dopamine uptake, MLSMR | AID 449768, 2010 | Sodium-dependent dopamine transporter (Homo sapiens), Q01959 | hit rate 1.3% among 110,000 | LLC-PK1 hDAT cells, [14C]-dopamine uptake with cocaine IC80; actives deviate in either direction | B-score at 10 µM;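 active means Z score or B-score, a plate-position-corrected score, falls beyond the plate's 99.7% confidence bounds, in either direction; inactive means both scores lie inside the 99.7% bounds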;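 further: scored against the spread of the other compound wells on the same plate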
Target sequence (Q01959 whole entry, looked up): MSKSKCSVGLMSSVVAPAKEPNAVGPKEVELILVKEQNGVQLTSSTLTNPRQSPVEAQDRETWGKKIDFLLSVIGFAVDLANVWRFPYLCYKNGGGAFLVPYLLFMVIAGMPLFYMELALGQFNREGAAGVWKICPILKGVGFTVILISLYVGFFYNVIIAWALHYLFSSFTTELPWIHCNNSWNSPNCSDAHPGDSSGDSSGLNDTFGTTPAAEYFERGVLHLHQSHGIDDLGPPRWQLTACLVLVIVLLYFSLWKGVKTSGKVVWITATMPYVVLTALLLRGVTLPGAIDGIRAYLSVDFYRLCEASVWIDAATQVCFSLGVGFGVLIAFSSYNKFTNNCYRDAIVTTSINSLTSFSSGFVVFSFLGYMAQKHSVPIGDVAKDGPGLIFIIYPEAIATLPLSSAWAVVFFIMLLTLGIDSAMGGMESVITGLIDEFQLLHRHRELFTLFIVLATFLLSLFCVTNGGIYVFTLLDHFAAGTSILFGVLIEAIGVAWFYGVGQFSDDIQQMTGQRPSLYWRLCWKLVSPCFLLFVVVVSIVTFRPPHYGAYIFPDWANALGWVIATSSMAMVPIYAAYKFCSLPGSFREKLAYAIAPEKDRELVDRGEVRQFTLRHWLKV
* hit, by the source's call; nt = no result shown. The list is not random: actives were taken first. Their share in the collection is about 1.5%.

SMILES	MRP reversal	MRP-1 activ	hDAT+cocaine
O=C(O)C(Cc1ccccc1)N1C(=O)/C(=C/c2ccccc2)SC1=S (centres undefined)	nt	-1	nt
COc1ccccc1N1CCN(C(=O)c2ccc3nc(-c4ccco4)c(-c4ccco4)nc3c2)CC1	22	-1	0.41
COc1ccc2nc(/N=C(\N)NC(=O)N3c4ccccc4Sc4ccccc43)nc(C)c2c1	nt	-5	nt
CN1CCN(C(=O)C2=C[C@H](c3ccc(C(F)(F)F)cc3)C[C@H](OCc3ccc(CO)cc3)O2)CC1	nt	nt	0.049
COc1ccc(CCN2C(=O)c3[nH]nc(-c4ccccc4O)c3C2c2cccc(O)c2)cc1OC (centres undefined)	13	0	2.7*
CC1C(=O)CC(c2ccco2)NC1c1ccco1 (centres undefined)	nt	-1	-0.56
C[C@H](NC(=O)c1ccccc1Cl)C(=O)OCC(=O)N1CC2(C)CC1CC(C)(C)C2 (some centres undefined)	nt	1	nt
COc1ccc2nc(NC(=O)c3cccnc3SC)sc2c1	nt	-1	nt
O=C(Cn1ncc2c3ccccc3n(Cc3ccccc3)c2c1=O)N1CCN(c2ncccn2)CC1	7	0	1.8*
O=C(O)C1C2C=CC3(CN(Cc4ccncc4)C(=O)C13)O2 (centres undefined)	nt	-3	-8.7*
CCCCOc1ccc(-c2cnc3ccccc3n2)cc1	nt	1	nt
O=C(NCc1ccccc1)c1onc(CSc2ccc(Cl)cc2)c1C(=O)NCc1ccccc1	nt	nt	0.87
CC1CCCN(C(=O)CSc2nnc3n(C4CCCC4)c(=O)c4ccccc4n23)C1 (centres undefined)	-6	-3	3.1*
Cc1ccc(-c2nnc(N3CCN(C(=O)CSc4ncn[nH]4)CC3)c3ccccc23)cc1	-1	0	2.7*
COc1cccc(N=Nc2c(N)[nH]n3c(=O)cc(-c4ccccc4)nc23)c1	nt	-1	-0.014
CCOc1cccc(C(=O)Nc2ccc(N3CCN(S(C)(=O)=O)CC3)cc2)c1	1	-2	-0.13
C/C(Cc1ccccc1)=N\NC(=O)CNC(=O)c1ccc(C(C)(C)C)cc1	nt	0	nt
O=c1ccn(Cc2ccccc2)c(=O)n1Cc1ccccc1	8	1	2.8*
CC(Nc1cccc2ccccc12)C(=O)N/N=C/c1ccc([N+](=O)[O-])cc1 (centres undefined)	nt	-3	nt
COC(=O)c1sc(Nc2ccccc2)nc1C	8	-2	0.67
O=C(Cc1ccc(Br)cc1)N1CCN(c2ccccc2O)CC1	nt	-2	1.2
COc1cc(CNCCc2c[nH]c3ccccc23)ccc1OCc1ccccc1F	nt	-5	2.5*
CCOC(=O)c1cc(-c2ccc(C)cc2)n(CCC(=O)N2CCN(c3ccccn3)CC2)c1C	nt	-4	nt
O=C(Nc1nc(-c2ccccc2)cs1)C1c2ccccc2Oc2ccccc21	nt	-1	-1.7
O=C(Cn1cc(CCO)nn1)N1CCNCC1	nt	nt	-0.12
SMILES	MRP reversal	MRP-1 activ	hDAT+cocaine
COC(=O)c1c(C)[nH]c(C)c1C(=O)c1ccccc1Cc1ccccc1	nt	nt	0.41
CCn1c(=O)c(C(=O)Nc2cccnc2)c(O)c2ccccc21	2	nt	nt
CCCc1[nH][nH]c(=O)c1C(c1cccc(Cl)c1)C(C#N)C#N (centres undefined)	-49	-2	-9.4*
N#Cc1nc(COc2ccc(Br)cc2)oc1N1CCCC1	-7	7.3*	-0.14
C#CCOCCOCCOCCNc1nc(N2CCN(C(=O)C([C@@H](C)CC)n3cc(C(N)CO)nn3)CC2)nc(N2CCN(C(=O)C([C@@H](C)CC)n3cc(C(N)COC(=O)C(F)(F)F)nn3)CC2)n1 (some centres undefined)	nt	nt	-0.052
CC(=O)N1CCN=C1SCc1cccc(C(F)(F)F)c1	2	4	0.42
O=C(O)/C=C\C(=O)NC1CCCCC1	nt	29*	nt
Cc1ccc(COc2cccc3c2CCN(Cc2ccc(F)cc2)C3=O)cc1	nt	5.0*	nt
O=C(O)C1CC=CCC1C(=O)Nc1ccc(S(=O)(=O)N2CCCc3ccccc32)cc1 (centres undefined)	-3	-1	1.3*
COc1ccc(C2c3c(oc4c(C)cc(C)cc4c3=O)C(=O)N2Cc2cccnc2)cc1OC (centres undefined)	5	nt	nt
Cc1cc(C(=O)NCC(=O)OCC(=O)Nc2ccc(OC(F)F)cc2)ccc1[N+](=O)[O-]	nt	0	nt
O=C(CSc1nc(-c2ccccc2)nn1C(=O)c1ccccc1)Nc1cccc([N+](=O)[O-])c1	nt	-2	-0.9
COc1ccc(/C=N/NC(=O)c2ccc(NC(=O)c3ccccc3Br)cc2)cc1	nt	-1	nt
COc1ccc(NC(=O)CC2C(=O)N(c3ccc(F)cc3)C(=S)N2NC(=O)c2ccccc2)cc1 (centres undefined)	nt	6.4*	nt
Cc1nc(-c2ccc(NC(=O)C3CCCCC3)cc2)cs1	nt	-1	0.11
CCNC(=S)N/N=C/c1ccc(OCC(=O)Nc2ccc(C)cc2)cc1	nt	-2	-2.9*
Cc1ccc(-c2nc3cccnc3s2)cc1NS(C)(=O)=O	nt	nt	1.6
O=C(O)CSc1ncn[nH]1	-15	-1	0.33
Cc1ccc(C(=O)NN2C(=O)/C(=C/c3cn(C)c4ccccc34)SC2=S)cc1	nt	-4	nt
C#CCNC(=O)C1=C[C@H](c2ccc(Br)cc2)C[C@H](OCCCCO)O1	nt	nt	0.43
CCOC(=O)Cn1c(=NC(=O)c2ccc([N+](=O)[O-])s2)sc2ccccc21	nt	-5	nt
Cc1nn(C)cc1CNC(=O)c1cnn2c1NC(c1ccc(Br)cc1)CC2C(F)(F)F (centres undefined)	3	1	-0.38
O=c1[nH]c2ccc(Cl)cc2c(-c2ccccc2)c1SC(=S)N1CCCCC1	-5	0	3.4*
CC12CCC(c3nnc(SCc4ccc(Cl)cc4)nc31)C2(C)C (centres undefined)	14	5.7*	2.6
Oc1ccc(C2Nc3cccc4cccc(c34)N2)c(O)c1	-18	-1	0.015
SMILES	MRP reversal	MRP-1 activ	hDAT+cocaine
CC(C(=O)Nc1sc2c(c1C#N)CCCCC2)N1C(=O)c2ccccc2C1=O (centres undefined)	nt	0	nt
COc1ccc(OC)c(C(=O)c2ccc(C(=O)Nc3cccc4ccccc34)cc2)c1	nt	0	nt
CCOC(=O)C(NC(=O)c1ccccc1)(N1CCOCC1)C(F)(F)F (centres undefined)	2	0	-0.23
O=C(Nc1ccccc1F)c1ccc(COc2ccc(Cl)cc2Cl)o1	-9	-2	-0.73
CC(C)(C)SCCNC(=O)c1ccc(Cl)c([N+](=O)[O-])c1	nt	-3	nt
O=C(/C=C/Nc1ccc([N+](=O)[O-])cc1Br)c1cccc2ccccc12	nt	0	nt
CC1(c2nnc(-c3ccncc3)o2)CC(c2ccc([N+](=O)[O-])cc2)=NO1 (centres undefined)	nt	nt	-0.92
O=C(c1cc2ccccc2o1)N1CCN=C1SCc1cccnc1	8	4	-0.26
COc1ccc(CC(=O)Nc2cccc(-c3nnc(-c4ccccc4)o3)c2)cc1OC	13	0	2.7*
COc1ccc(Cl)cc1-n1c(C)ccc1C	nt	-3	nt
Cc1nc(OCC(=O)c2ccc(Cl)cc2)c(C#N)c2c1COC(C)(C)C2	-24	0	-0.53
O=C1Nc2cccnc2Sc2ccccc21	-12	-1	-0.26
O=C1C(Nc2ccccc2)=C/C(=N/S(=O)(=O)c2cccs2)c2ccccc21	nt	-5	nt
